This is one part of the list. Unmarked numbers belong to inactive results. Activity calls are given as the source filed them.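 How the source made its calls: active means cell growth inhibition above the hit limit set in the earlier mutant JAK2 cell screen (cut at about 27% in these data); inactive means the rest.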

As a reminder, the inhibition is the change of the read-out against control, counted positive when it falls.

A short description of the assay: growth loss in parental Ba/F3 cells – cell-based, murine pro-B, CellTiter-Glo luminescence, counter-screen for JAK2V617F inhibitor project (AID 1520).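 Further: plate controls were DMSO-treated cells for no effect and JAK Inhibitor I control wells for full effect.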 The settings on record: Ba/F3 parental viability, at 5.6 µM, hits give high values, cells kept alive by added IL-3. On the technique in general: Cellular ATP, detected with luciferase, serves as a proxy for viable cell number.
For the compound `Cc1cccc(NC(=O)c2ccc([N+](=O)[O-])o2)c1`, the inhibition is 10.6%.

In the case of `CSCC(=O)N1CCCC(C(=O)c2cc(F)ccc2F)C1` (stereo not drawn), the inhibition was -3.79%. As for `COc1ccccc1N1CCN(Cc2ccc(OC)c3ccccc23)CC1`, the inhibition is -5.1%. On to `COc1ccc(Cc2nnc(N/N=C/c3ccccc3O)[nH]c2=O)cc1OC`, for which the inhibition is 85.6% (active). As for `CN(Cc1ccc2nsnc2c1)Cc1nc(Cc2cccc(F)c2)no1`, the figure is -7.97%; as for `CCn1c(/C=C/c2ccc([N+](=O)[O-])o2)nc2ccccc2c1=O`, 106% (active).

For the compound `CCC1CCCCN1CCCNC(=O)c1cc2c(Cl)nc3ccccc3c2s1` (stereo not drawn), the inhibition is 0.54%. As for `c1ccc2c(c1)CSc1sccc1C2=C1CCNCC1`, the figure is 0.77%. `COc1cc(OC)cc(C(=O)N[C@H](C(=O)Nc2nc3ccccc3[nH]2)C(C)C)c1`: the inhibition was 86% (active). As for `COc1ccc(-c2csc(Nc3ccc(O)cc3)n2)cc1`, the figure is 63% (active); as for `Oc1ccc(/C=N/Nc2ccc(C(F)(F)F)cn2)cc1O`, 76.2% (active).

As to `Cc1ccc(NC(=S)N(CCCN2CCC(C)CC2)Cc2ccco2)cc1`, the inhibition was 28.7% (active). With `COc1cc(OC)c(C(=O)NC2CCCCCC2)cc1OC`, the inhibition was -5.51%. For the compound `Cc1ccc(C2=NN(C)c3nc4ccccc4n3C2)cc1`, the inhibition is -0.44%. With `CCCn1c(NC(=O)C23CC4CC(CC(O)(C4)C2)C3)nc2ccccc21` the figure was -7.65%; with `O=c1oc2ccccc2cc1-c1cn(-c2ccccc2)c(=S)[nH]1`, 50% (active); with `O=C(CCl)Nc1ccc(Sc2ccc(NC(=O)CCl)cc2)cc1`, 47.3% (active).

In the case of `Cc1ccc(S(=O)(=O)C2(S(=O)(=O)c3ccc(C)cc3)CCCC2)cc1`, the inhibition is 32.1% (active). As to `O=C(CCl)N(Cc1cccc([N+](=O)[O-])c1)c1cccc(Cl)c1`, the inhibition was 87.5% (active). `CCCc1nc2ccccc2c(=O)n1/N=C/c1ccc(O)c(O)c1`: the inhibition was 1.92%. In the case of `N#C/C=C\Oc1ccc(Cl)cc1N`, the inhibition was -2.4%. As for `Cn1c(CCN2CCCCCC2)nc2cc(NC(=O)Nc3ccccc3)ccc21`, the figure is -5%.

With `COc1ccc(OC)c(Nc2nc(-c3ccc(O)c(O)c3)cs2)c1`, the inhibition is 72.9% (active).

Values taken from PubChem BioAssay AID1520 (The Scripps Research Institute Molecular Screening Center, 2009).
